Records with an inconclusive call do not appear. Some compounds were tested as several samples or in several runs, with calls that do not always agree. Calls of active or inactive are those of the source. Rule for the calls, unless noted: active = hit-call score of the fitted dose curve at least 0.9, where 1 is the maximum; inactive = score below 0.9.
Tests used:
[1] = UKN2_HCS_IMR90_cell_viability: Viability Assessment in the University of Konstanz (UKN) Leist Lab Neural Crest Cell Migration Assay in human induced IMR90 Pluripotent Stem Cells (UKN2) (AID 2284233);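 note: viability of neural crest cells differentiated from IMR90 iPSC measured by calcein-AM fluorescence imaging; cells exposed to compound for 24 h after a 24 h migration phase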
Outline: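 iPSC-derived (IMR90) neural crest cells seeded around silicone stoppers on PLO/laminin/fibronectin; after 24 h migration in N2-S with EGF/FGF, chemical added for 24 h. Calcein-AM/Hoechst stained 30 min, high-content imaged; bidirectional fit versus DMSO.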

[2] = CCTE_Mundy_HCI_Cortical_NOG_NeuronCount: CCTE's Neurite Outgrowth Assay in rat cortical cells for Neuron Count, Mundy Lab (AID 2284236; active = hit-call score of the fitted dose curve at least 0.9, where 1 is the maximum;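 note: neurons counted by imaging betaIII-tubulin and Hoechst stained cortical cells; cells exposed to compound for about 48 hours before fixation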)
Outline: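 Read-out: neuron number by high-content imaging of betaIII-tubulin (Alexa Fluor-488) and Hoechst-labelled rat primary cortical cells.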

[3] = CCTE_Mundy_HCI_Cortical_NOG_BPCount: CCTE's Neurite Outgrowth Assay in rat cortical cells for Branch Point Count, Mundy Lab (AID 2284237);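 for AC50: branch points counted about two days after chemical exposure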
Outline: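 Measured 50.33 h after dosing, this morphology endpoint uses rat primary cortical cultures labelled for betaIII-tubulin. Branch points are quantified by high-content imaging, with DMSO as negative control and baseline.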

[4] = CCTE_Mundy_HCI_hNP1_Casp3_7: CCTE's Caspase-Glo 3/7 Assay in human neuroprogenitor cells for Apoptosis, Mundy Lab (AID 2284240)
Outline: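 Neuroepithelial-lineage stem cells from WA09 embryonic cells were treated with chemicals after 40–44 h of culture. Twenty-four hours later, caspase-3/7 activation was detected luminescently after a 30 min room-temperature reagent step, with DMSO as baseline.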

[5] = CCTE_Mundy_HCI_Cortical_Synap_Neur_Matur_NeuronCount: CCTE's Synaptogenesis and Neurite Maturation Assay in rat cortical cells for Neuron Count, Mundy Lab (AID 2284242; active = hit-call score of the fitted dose curve at least 0.9, where 1 is the maximum;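 for AC50: neuron number from Hoechst nuclei and MAP2 staining by high-content imaging; hits reduce neuron count versus DMSO baseline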)
Outline: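 Rat primary cortical cells received AraC at DIV 5 to arrest glia, then were dosed with chemicals at DIV 7 through DIV 12. Fixed cells were stained for nuclei, MAP2 and synaptophysin, and neurons were counted by high-content imaging relative to DMSO.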

[6] = CCTE_Mundy_HCI_hNP1_CellTiter: CCTE's Cell Titer-Glo 2 Assay in human neuroprogenitor cells for Viability, Mundy Lab (AID 2284241; active = hit-call score of the fitted dose curve at least 0.9, where 1 is the maximum;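 for AC50: a hit is a drop in ATP luminescence versus DMSO meaning reduced viability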)
Outline: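 Measures ATP content in human neural progenitors derived from WA09 embryonic cells. Read-out at 26.5 hours after dosing, with DMSO serving as the negative control and baseline.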

[7] = TAMU_HCS_1.5hr_SingleDonor1434_Cytotoxicity: Cytotoxicity Assessment using High-content Screening (HCS) Fluorescent Imaging for the Texas A&M University (TAMU) 1.5-hr Human Induced Pluripotent Stem Cell (iPSC)-derived Cardiotoxicity Assay (AID 2284234; active = hit-call score of the fitted dose curve at least 0.9, where 1 is the maximum)
Outline: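 Human iPSC-derived cardiomyocytes dosed at 0.2, 1, 10, 100 uM final (0.5% DMSO) for 90 min at 37 C. Hoechst 33342-stained nuclei counted by 10x high-content imaging; POD is EC10, a 10% drop in total cell count versus DMSO.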

[8] = UKN4_HCS_LUHMES_cell_viability: Viability Assessment in the University of Konstanz (UKN) Leist Lab Neurite Outgrowth Assay in human LUHMES cells (UKN4) (AID 2284232)
Outline: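 LUHMES cells differentiated 2 days, replated without cAMP/GDNF, then exposed to compounds for 24 h from attachment. Viability read by high-content fluorescence imaging after 30 min live-staining with H-33342 and calcein-AM; bidirectional fit relative to DMSO baseline.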

[9] = read-out: Collagen I, COL1A1 (gene 1277); assay: BSK_MyoF_CollagenI: BioMAP Diversity Plus: MyoF Assay for Collagen I Biomarker Activity (AID 2284238); conditions: primary human lung fibroblasts
Outline: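 Measured by ELISA: Collagen I from human lung fibroblasts 24 h after compound addition, analysed for signal gain with DMSO as baseline; overt toxicity read from SRB staining of parallel cultures at the same time.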

[10] = read-out: Collagen III, COL3A1 (gene 1281); assay: BSK_MyoF_CollagenIII: BioMAP Diversity Plus: MyoF Assay for Collagen III Biomarker Activity (AID 2284239); conditions: primary human lung fibroblasts
Outline: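 Multiplexed cell assay in lung fibroblasts, harvested at 24 h post-dose. Collagen III detected by ELISA, with positive-direction fitting relative to DMSO vehicle.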

[11] = read-out: Interleukin 17F (IL17F), IL17F (gene 112744); assay: BSK_BT_xIL17F: BioMAP Diversity Plus: BT Assay for Interleukin 17F (IL17F) Biomarker Activity (AID 2284243); conditions: primary human B cells with PBMC
Outline: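 Luminex readout of IL-17F secretion, 24 h; cells: human B cells with PBMC; positive-direction analysis, DMSO control.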

[12] = read-out: Actin alpha 1 (ACTA1), ACTA1 (gene 58); assay: BSK_MyoF_ACTA1: BioMAP Diversity Plus: MyoF Assay for Actin alpha 1 (ACTA1) Biomarker Activity (AID 2284244); conditions: primary human lung fibroblasts
Outline: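 Human lung fibroblasts (MyoF system) dosed with test chemical for 24 h; α-SMA measured by ELISA. Gain of signal fitted relative to DMSO negative control as baseline.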

[13] = read-out: Interleukin 2 (IL2), IL2 (gene 3558); assay: BSK_BT_xIL2: BioMAP Diversity Plus: BT Assay for Interleukin 2 (IL2) Biomarker Activity (AID 2284245); conditions: primary human B cells with PBMC
Outline: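 Human B cells co-cultured with PBMC, exposed to test chemical for 24 h. Secreted IL-2 quantified by Luminex xMAP bead immunoassay; activity fitted in the positive direction relative to DMSO vehicle baseline.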

[14] = read-out: Basic fibroblast growth factor (bFGF), FGF2 (gene 2247); assay: BSK_MyoF_bFGF: BioMAP Diversity Plus: MyoF Assay for Basic fibroblast growth factor (bFGF) Biomarker Activity (AID 2284246); conditions: primary human lung fibroblasts
Outline: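 Human lung fibroblasts were dosed with chemicals and bFGF was quantified by ELISA 24 h later. Activity was fitted in the gain-of-signal direction relative to DMSO as negative control and baseline. Parallel SRB total-protein staining tracked overt cytotoxicity.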

[15] = read-out: Collagen IV, COL4A1 (gene 1282); assay: BSK_MyoF_CollagenIV: BioMAP Diversity Plus: MyoF Assay for Collagen IV Biomarker Activity (AID 2284247); conditions: primary human lung fibroblasts
Outline: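 Primary human lung fibroblasts were exposed to test chemicals and sampled 24 h after dosing. Collagen IV levels were measured by ELISA and fitted in the positive direction against DMSO as negative control and baseline.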

[16] = read-out: Plasminogen activator inhibitor-1 (PAI1), SERPINE1 (gene 5054); assay: BSK_MyoF_PAI1: BioMAP Diversity Plus: MyoF Assay for Plasminogen activator inhibitor-1 (PAI1) Biomarker Activity (AID 2284256); conditions: primary human lung fibroblasts
Outline: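 In this multiplexed primary-cell system, fibroblasts from human lung received compound for 24 h before ELISA detection of PAI-1; overt toxicity was checked by SRB (0.1%, TCA-fixed, 560 nm) in parallel wells.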

[17] = read-out: Interleukin-8 (IL8), CXCL8 (gene 3576); assay: BSK_MyoF_IL8: BioMAP Diversity Plus: MyoF Assay for Interleukin-8 (IL8) Biomarker Activity (AID 2284261); conditions: primary human lung fibroblasts
Outline: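 DMSO-normalised, upward-fitted IL-8 ELISA signal; human lung fibroblasts, 24 h chemical treatment.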

Decorin, DCN (gene 1634) = assay: BSK_MyoF_Decorin: BioMAP Diversity Plus: MyoF Assay for Decorin Biomarker Activity (AID 2284265); conditions: primary human lung fibroblasts
Outline: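 In this multiplexed fibroblast system, secreted or surface decorin is detected by ELISA one day after dosing, with increases scored against the DMSO vehicle.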

[18] = BSK_MyoF_SRB: Viability Assessment in the BioMAP Diversity Plus: MyoF Assay (AID 2284267); conditions: primary human lung fibroblasts;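 note: total protein by SRB absorbance in parallel cultures as cytotoxicity measure; cells assessed 24 h after compound addition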
Outline: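 Human lung fibroblasts dosed with chemical and assessed 24 h later for overt cytotoxicity in parallel cultures. Total protein quantified by sulforhodamine B staining (0.1% SRB after 10% TCA fixation), read at 560 nm, analysed in positive direction versus DMSO baseline.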

[19] = TAMU_PeakParms_SingleDonor1434_QT: Texas A&M University (TAMU) 1.5-hr Human Induced Pluripotent Stem Cell (iPSC)-derived Cardiomyocytes Calcium (Ca+2) Flux Assay for Cardiotoxicity: QT (decay-rise ratio) (AID 2284235; active = hit-call score of the fitted dose curve at least 0.9, where 1 is the maximum)
Outline: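 iPSC-derived cardiomyocytes (single donor 1434) dosed at 0.2, 1, 10, 100 uM final in 0.5% DMSO, 90 min at 37C. Ca2+ flux fluorescence decay/rise ratio; EC05 (5% increase versus DMSO) as POD, excluding beat-arrest and severe-notch data.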

Measured: AC50

CO/N=C(/C1=NOCCO1)c1ccccc1Oc1ncnc(Oc2ccccc2Cl)c1F
active: [2] 10.9 µM | [3] 2.55 µM | [4] 90 µM | [5] 1.52 µM
inactive: [1]

CC1(C)C(C=C(Cl)Cl)C1C(=O)OC(C#N)c1cccc(Oc2ccccc2)c1 (configuration not stated)
inactive: [3] | [4] | [6] | [5]

CS(=O)(=O)c1cc(C(F)(F)F)ccc1C(=O)c1cnoc1C1CC1
active: [2] 9.92 µM
inactive: [1] | [3] | [4] | [6]

CNC(=O)Oc1cccc2ccccc12
inactive: [7] | [3] | [4] | [6]
active: [5] 22.9 µM

C=C(C)CN(CC)c1c([N+](=O)[O-])cc(C(F)(F)F)cc1[N+](=O)[O-]
active: [1] 121 µM | [2] 50 µM | [3] 50 µM | [4] 77.5 µM | [6] 31.5 µM | [5] 8.46 µM

CN/C(=N\[N+](=O)[O-])NCc1cnc(Cl)s1
inactive: [2] | [3] | [4] | [6]

CCN(CC)c1nc(C)cc(OP(=S)(OC)OC)n1
active: [2] 80.8 µM | [3] 90.6 µM | [4] 75.1 µM | [6] 71.4 µM | [5] 9.92 µM

COP(=S)(OC)SCn1nnc2ccccc2c1=O
inactive: [8] | [2] | [3] | [4] | [6]
active: [1] 32.2 µM

CCOP(=O)(OCC)Oc1nc(Cl)c(Cl)cc1Cl
active: [8] 65.1 µM | [1] 3.19 µM | [4] 50 µM
inactive: [2] | [3] | [4] | [6] | [5]

Cc1c(COC(=O)[C@@H]2[C@H](/C=C(\Cl)C(F)(F)F)C2(C)C)cccc1-c1ccccc1
inactive: [1]
active: [2] 21.2 µM | [3] 25.9 µM | [4] 10.3 µM | [6] 9.1 µM | [5] 2.95 µM

CS(=O)(=O)c1ccc(C(=O)C2C(=O)CCCC2=O)c([N+](=O)[O-])c1
inactive: [1] | [3] | [4] | [6]

N#CN=C1SCCN1Cc1ccc(Cl)nc1
inactive: [3] | [4] | [6]

O=C(Nc1ccccc1-c1ccc(Cl)cc1)c1cccnc1Cl
inactive: [1] | [2] | [3] | [4] | [6]

CCNC(=O)NC(=O)C(C#N)=NOC
inactive: [2] | [3] | [4] | [6]

COP(=O)(OC)O/C(C)=C/C(=O)N(C)C
inactive: [3] | [4] | [5]

COCC(C)N(C(=O)CCl)c1c(C)csc1C (configuration not stated)
inactive: [13] | [14] | [15] | Decorin, DCN (gene 1634) | [18]
active: [9] 17.3 µM | [10] 26.2 µM | [11] 23.8 µM | [12] 30.9 µM | [16] 20 µM | [17] 10.3 µM

CCSC(=O)N1CCCCCC1
inactive: [1] | [2] | [3] | [4] | [6] | [5]

COC(=O)N(C(=O)N1CO[C@@]2(C(=O)OC)Cc3cc(Cl)ccc3C2=N1)c1ccc(OC(F)(F)F)cc1
active: [1] 33.1 µM
inactive: [3] | [4] | [6]

CC(C)(C)C(=O)C(Oc1ccc(Cl)cc1)n1cncn1 (configuration not stated)
active: [3] 33.2 µM | [5] 11 µM
inactive: [1] | [2] | [4] | [6]

O=C1C2CC=CCC2C(=O)N1SC(Cl)(Cl)Cl (configuration not stated)
inactive: [19]
active: [7] 84.7 µM
